Measurements: PubChem BioAssay (NCI)
The panel holds about 79,000 compounds, 15% with a hit somewhere; the sample as a whole holds those more often. Calls of active or inactive are those of the source. Rule as the data show it: active = growth inhibition above about 70%; inactive = the rest.

Experiments:
[1] = NCI Yeast Anticancer Drug Screen. Data for the rad50 strain (AID 155);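 also: 0% = growth of vehicle-only cultures of the same strain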; settings: S. cerevisiae rad50 strain growth inhibition, active compounds read high
In short: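 Vehicle-treated cultures provide the reference for the growth inhibition reported for compound-exposed, repair-deficient yeast.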

[2] = NCI Yeast Anticancer Drug Screen. Data for the mec2-1 strain (AID 157); settings: S. cerevisiae mec2-1 strain, active compounds read high
In short: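 Using mec2-1 yeast: add compound, measure growth, express inhibition versus vehicle-treated cultures.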

[3] = NCI Yeast Anticancer Drug Screen. Data for the sgs1 mgt1 strain (AID 161);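 also: 0% = growth of cultures given vehicle only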; settings: S. cerevisiae sgs1 mgt1 strain, active compounds read high
In short: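 This yeast growth screen uses a strain with defined DNA-repair lesions; compound-treated growth is compared with vehicle-treated growth.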

[4] = NCI Yeast Anticancer Drug Screen. Data for the cln2 rad14 strain (AID 165);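 also: 0% = growth equal to vehicle treated cultures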; settings: S. cerevisiae cln2 rad14 strain, active compounds read high
In short: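 Yeast strain cln2 rad14, bearing defects in cell cycle control and DNA repair, serves as the test system; values reflect growth inhibition compared with vehicle.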

[5] = NCI Yeast Anticancer Drug Screen. Data for the bub3 strain (AID 167); settings: S. cerevisiae bub3 mutant strain, active compounds read high
In short: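 Mutant yeast screening strain plus compound; vehicle-treated cultures serve as the 0% inhibition reference.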

[6] = NCI Yeast Anticancer Drug Screen. Data for the wt1 strain (AID 149);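 also: 0% = growth of vehicle-treated wt1 cultures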; settings: S. cerevisiae wt1 strain (SPY 50644) growth inhibition, active compounds read high
In short: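 Each compound is tested on wt1 yeast and the loss of growth versus vehicle gives the inhibition value.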

[7] = NCI Yeast Anticancer Drug Screen. Data for the mgt1 strain (AID 153); settings: S. cerevisiae mgt1 mutant growth inhibition, active compounds read high
In short: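 Measured: inhibition of mgt1 yeast growth by compound, normalized to vehicle-treated cultures.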

[8] = NCI Yeast Anticancer Drug Screen. Data for the rad14 strain (AID 159);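 also: 0% = growth of vehicle-treated control cultures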; settings: S. cerevisiae rad14 strain growth inhibition, active compounds read high
In short: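 Inhibition of growth is reported for a repair-deficient yeast mutant following compound treatment, calculated relative to cultures that received vehicle.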

[9] = NCI Yeast Anticancer Drug Screen. Data for the mlh1 strain (AID 171);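 also: 0% = growth of vehicle-treated control cultures of the same strain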; settings: S. cerevisiae mlh1 strain growth inhibition, active compounds read high
In short: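 A yeast strain with a defined genetic lesion serves as the test organism. Cultures receive compound or vehicle, and growth is measured.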

[10] = NCI Yeast Anticancer Drug Screen. Data for the sgs1 strain (AID 173);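 also: 0% = growth of vehicle-only control cultures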; settings: S. cerevisiae sgs1 mutant, active compounds read high
In short: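 A genetically defined yeast mutant is incubated with the test compound, and its growth is compared to that of the same strain given vehicle.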

[11] = NCI Yeast Anticancer Drug Screen. Data for the mlh1 rad18 strain (AID 175); settings: S. cerevisiae mlh1 rad18 strain growth inhibition, active compounds read high
In short: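 Steps: expose repair-defective yeast to compound; measure growth; express inhibition against vehicle-treated controls.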

[12] = NCI Yeast Anticancer Drug Screen. Data for the rad18 strain (AID 177); settings: S. cerevisiae rad18 mutant growth inhibition, active compounds read high
In short: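 Measured value is growth inhibition of a yeast strain bearing a DNA repair alteration, referenced to vehicle-treated cells.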

[13] = at 5.0 µM (retest, dose inferred, filed as 0.5)
[14] = at 50.0 µM (retest, dose inferred, filed as 5.0)

Measured: growth inhibition

[O]=[Sb][c]1ccc(Cl)cc1
inactive: [1]; [13] 5% | [1]; [14] 42% | [2]; [13] 3% | [2]; [14] 36% | [3]; [13] 1% | [3]; [14] 56% | [4]; [13] 0% | [4]; [14] 19% | [4]; at 50.0 µM 54.3% | [5]; [13] 4% | [5]; [14] 48%
active: [1]; at 50.0 µM 96.7% | [2]; at 50.0 µM 85.5% | [3]; at 50.0 µM 99.1% | [5]; at 50.0 µM 87.7%

COc1c(NC(=O)CC(C)=O)[c]([Hg][O]C(C)=O)c(OC)c(Cl)[c]1[Hg][O]C(C)=O
active: [1]; [14] 95% | [1]; at 50.0 µM 91.8% | [2]; [14] 96% | [2]; at 50.0 µM 93.8% | [3]; [13] 81% | [3]; [14] 97% | [3]; at 50.0 µM 93.5% | [4]; [14] 96% | [4]; at 50.0 µM 88.8% | [5]; [14] 97% | [5]; at 50.0 µM 93.3%
inactive: [1]; [13] 29% | [2]; [13] 32% | [4]; [13] 29% | [5]; [13] 62%

O=Cc1ccc(C(F)(F)F)cc1.[C-]#[O+].[C-]#[O+].[C-]#[O+].[Cr]
active: [1]; [14] 75% | [3]; [14] 81% | [3]; at 50.0 µM 78.5% | [11]; [14] 78%
inactive: [6]; at 1.2 µM 0% | [6]; at 3.7 µM 2% | [6]; at 11.0 µM 8% | [6]; at 33.0 µM 15% | [6]; at 100.0 µM 17% | [7]; at 1.2 µM 1% | [7]; at 3.7 µM 1% | [7]; at 11.0 µM 20% | [7]; at 33.0 µM 11% | [7]; at 100.0 µM 17% | [1]; at 1.2 µM 6% | [1]; at 3.7 µM 11% | [1]; [13] 3% | [1]; at 11.0 µM 23% | [1]; at 33.0 µM 38% | [1]; at 50.0 µM 67.8% | [1]; at 100.0 µM 40% | [2]; at 1.2 µM 5% | [2]; at 3.7 µM 2% | [2]; [13] -7% | [2]; at 11.0 µM 5% | [2]; at 33.0 µM 8% | [2]; [14] 47% | [2]; at 50.0 µM 61.6% | [2]; at 100.0 µM 14% | [8]; at 1.2 µM 6% | [8]; at 3.7 µM 8% | [8]; at 11.0 µM 15% | [8]; at 33.0 µM 30% | [8]; at 100.0 µM 30% | [3]; [13] -18% | [4]; [13] -15% | [4]; [14] 58% | [4]; at 50.0 µM 63.6% | [5]; at 1.2 µM -7% | [5]; at 3.7 µM -1% | [5]; [13] -18% | [5]; at 11.0 µM 12% | [5]; at 33.0 µM 21% | [5]; [14] -7% | [5]; at 50.0 µM 66.2% | [5]; at 100.0 µM 31% | [9]; at 1.2 µM -1% | [9]; at 3.7 µM -4% | [9]; at 11.0 µM 7% | [9]; at 33.0 µM 8% | [9]; at 100.0 µM 7% | [10]; at 1.2 µM 12% | [10]; at 3.7 µM 11% | [10]; at 11.0 µM 40% | [10]; at 33.0 µM 62% | [10]; at 100.0 µM 64% | [11]; [13] 11% | [11]; at 50.0 µM 63.3% | [12]; at 1.2 µM 1% | [12]; at 3.7 µM 3% | [12]; at 11.0 µM 20% | [12]; at 33.0 µM 40% | [12]; at 100.0 µM 62%

COC(COC(N)=O)C1=C(N2CC2)C(=O)C(C)=C(N2CC2)C1=O (stereo not given)
active: [1]; [14] 98% | [2]; [14] 99% | [2]; at 50.0 µM 71.2% | [3]; [14] 99% | [4]; [14] 98% | [5]; [14] 99% | [11]; [13] 76% | [11]; [14] 97%
inactive: [1]; [13] 47% | [1]; at 50.0 µM 66.1% | [2]; [13] 39% | [3]; [13] 50% | [3]; at 50.0 µM 43.3% | [4]; [13] 40% | [4]; at 50.0 µM 50.6% | [5]; [13] 42% | [5]; at 50.0 µM 24.9%

CCCCCCCCCCCCC(=O)[O][Hg][c]1ccccc1
active: [1]; [13] 99% | [1]; [14] 99% | [1]; at 50.0 µM 99.2% | [2]; [13] 100% | [2]; [14] 100% | [2]; at 50.0 µM 99.5% | [3]; [13] 100% | [3]; [14] 100% | [3]; at 50.0 µM 99.5% | [4]; [13] 99% | [4]; [14] 99% | [4]; at 50.0 µM 99.3% | [5]; [13] 99% | [5]; [14] 99% | [5]; at 50.0 µM 100%

COc1ccc(C(Cc2ccc(Cl)c(Cl)c2)NCCO)cc1 (stereo not given)
inactive: [1]; [13] -16% | [1]; [14] 37% | [2]; [13] -5% | [2]; [14] -1% | [2]; at 50.0 µM 23.3% | [3]; [13] -35% | [3]; [14] 27% | [3]; at 50.0 µM 31.1% | [4]; [13] -2% | [4]; [14] 10% | [4]; at 50.0 µM 11.9% | [5]; [13] 4% | [5]; [14] 32% | [5]; at 50.0 µM 59.1%
active: [1]; at 50.0 µM 75%

CC(Cc1ccccc1)[N+](=O)[O-] (stereo not given)
active: [1]; [14] 70% | [1]; at 50.0 µM 79%
inactive: [1]; [13] 8% | [2]; [13] 0% | [2]; [14] 6% | [2]; at 50.0 µM -12.9% | [3]; [13] 2% | [3]; [14] 7% | [3]; at 50.0 µM -8.2% | [4]; [13] 3% | [4]; [14] -3% | [4]; at 50.0 µM -19.6% | [5]; [13] 7% | [5]; [14] 27% | [5]; at 50.0 µM -6.9%
